p53 reactivator – mutant p53 re-activation in reporter cells; AID 504706; H1299 p53-A138V BP100-luciferase reporter, luminescence, 24 h; 0.063% of 320,000 active; Potency, µM (series often up to 92.2 µM), hits mostly activators; further: nearly all actives have a fitted effect of over 45% in size
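p53-null H1299 cells stably carrying temperature-sensitive p53-A138V and a BP100-luciferase reporter were pinned with compounds (4-point, 1:5 series) and held 24 hrs at 37 deg C. Luminescence was read 10 min after detection reagent.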
BRCA1 expr act – increases BRCA1 expression; MCF7-BRCA1-FFLuc reporter, luminescence, 48 h; response scale: scaled: vehicle 0%, 10 µM genistein 100%; Potency, µM (doses to about 46.1 µM), most hits filed as activators; 1.1% of 380,000 active; AID 624202; further: nearly all actives have a fitted effect of over 80% in size
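MCF7-BRCA1-FFLuc cells, 2000/well in phenol-red-free MEM, attached 2 h then treated 48 h at 37 C. Luciferase luminescence read 15 min after reagent; normalized to genistein maximum activation (10microM) and DMSO, concentration-response fitted.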
VP16 counter – inhibits Gal4-VP16 luciferase reporter, ROR gamma counter-screen | 3.5% of 310,000 active | Potency, µM (top dose mostly 53.6 µM), most hits filed as inhibitors | AID 2546 | Drosophila S2 Gal4-VP16 UAS-luciferase, luminescence, 20 h;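 further: Gal4-VP16 expression switched on by copper sulfate through the metallothionein promoter; nearly all actives have a fitted effect of over 50% in size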
ELG1 repair inh – ELG1-dependent DNA repair inhibition; HEK293T ELG1-luciferase reporter, luminescence, 16 h; DNA damage induced by 5-fluorouridine; Potency, µM (highest dose often 46.1 µM), hits mostly inhibitors; 2.3% of 330,000 active; further: nearly all actives have a fitted effect of over 55% in size
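HEK293T cells expressing luciferase-tagged ELG1 (2,000/well) received 5-Fluorouridine plus compound or DMSO for 16 hr at 37 °C. Luciferase was read by ONE-Glo luminescence after 30 min at room temperature.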
Giardia killer – Giardia lamblia killing; Giardia lamblia trophozoite viability; activity change, % at 7.66 µM, hits read low; 0.15% of 340,000 active; in the data active means activity change below about -80%; inconclusive means between about -30% and that limit;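 further: parasites exposed to compound for two days anaerobically before the ATP read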
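Trophozoites 100 cells/well + cpd; 48 hrs, 37 deg C, anaerobic. ATPLite 1-Step added, 15-30 min RT, luminescence read (ATP-based viability).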
RORgamma inh – blocks mouse ROR gamma transcriptional activity. P51450. Drosophila S2 Gal4-RORgamma UAS-luciferase reporter, 20 h. Potency, µM (doses to about 53.6 µM), most hits filed as inhibitors. 5.4% of 310,000 active; further: nearly all actives have a fitted effect of over 60% in size
Target sequence (P51450 whole entry, looked up, the tested form may be a part): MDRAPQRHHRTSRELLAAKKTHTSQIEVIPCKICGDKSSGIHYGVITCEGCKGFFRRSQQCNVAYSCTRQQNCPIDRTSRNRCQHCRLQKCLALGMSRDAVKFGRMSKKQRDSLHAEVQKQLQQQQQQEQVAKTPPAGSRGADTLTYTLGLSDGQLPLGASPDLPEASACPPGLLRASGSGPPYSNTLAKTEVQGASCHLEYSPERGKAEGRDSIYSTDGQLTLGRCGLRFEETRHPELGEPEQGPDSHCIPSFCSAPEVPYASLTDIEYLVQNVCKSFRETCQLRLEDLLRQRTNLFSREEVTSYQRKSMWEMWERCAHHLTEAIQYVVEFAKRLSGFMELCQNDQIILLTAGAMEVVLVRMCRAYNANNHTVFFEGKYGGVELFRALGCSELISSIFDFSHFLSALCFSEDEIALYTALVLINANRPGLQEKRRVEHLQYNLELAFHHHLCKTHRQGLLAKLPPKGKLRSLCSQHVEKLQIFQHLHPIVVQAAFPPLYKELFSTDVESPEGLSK
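Using a luciferase readout, inhibitors were identified by reduced reporter activity in Drosophila cells coexpressing a copper-inducible Gal4–ROR gamma fusion and UAS-driven Photinus luciferase, incubated 20 hr after 700 uM copper sulfate.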
Large screens that a line does not name were inactive. Compounds with a hit are over-represented: about 7.6% of the library has one in this group of screens. Unless noted, the call rests on the fitted dose curve; in most records, active means well fitted curve in the direction sought with a large enough effect; inconclusive means small, poorly fitted or top-dose-only effect, or another doubt; inactive means no such curve, though single readings can be large; an effect the other way counts as inactive or inconclusive.

CCOC(=O)CCc1c(C)nc2c(-c3ccccc3)c(C)[nH]n2c1=O	none (no result: p53 reactivator, VP16 counter, ELG1 repair inh, Giardia killer, RORgamma inh)
COc1cccc(OC)c1C(=O)Nc1ccc2c(c1)CCCN2S(=O)(=O)c1ccc(C)cc1	none
CC1Cc2ccccc2N1C(=S)NC(=O)c1cccc(Br)c1 (centres undefined)	VP16 counter 0.79µM, RORgamma inh 1.1µM
CCOC(=O)c1cc(CC)sc1NC(=O)c1cccc(N2C(=O)CCC2=O)c1	ELG1 repair inh 18µM, RORgamma inh inconclusive
CC(=O)Nc1ccc(NC(=O)CSc2nc3c([nH]c4ccccc43)c(=O)n2-c2ccccc2F)cc1	ELG1 repair inh 16µM
COc1cccc(/C=N/NC(=O)C(=O)Nc2ccccc2OC(F)(F)C(F)F)c1O	p53 reactivator inconclusive, VP16 counter 1.4µM, ELG1 repair inh inconclusive, RORgamma inh 1µM
COCN(C#N)c1nc(N(C)C)nc(N(C)C)n1	none
CCN(CC)CCn1c2ccccc2c2cnc(N)c(C#N)c21	p53 reactivator inconclusive, ELG1 repair inh inconclusive, RORgamma inh 0.178µM
COc1ccccc1-n1c(SCC(=O)Nc2ccc(NC(C)=O)cc2)nc2c([nH]c3ccccc32)c1=O	ELG1 repair inh 10µM
COc1ccc(C(=O)Nc2ccc(C(=O)N3CCOCC3)cc2)cc1OC	ELG1 repair inh inconclusive
COc1ccc(CCNC(=O)C2CC(=O)N(C3CCCC3)C2)cc1OC (centres undefined)	none
Cc1ccc(C(=O)O/N=C(\N)c2cccc([N+](=O)[O-])c2)cc1	p53 reactivator inconclusive, BRCA1 expr act 3.16µM, ELG1 repair inh inconclusive
COc1cc(C(C#N)N2N=C(c3ccccc3)CC2c2ccccc2)ccc1O (centres undefined)	ELG1 repair inh inconclusive, RORgamma inh 7.9µM
CN(c1ccccc1)S(=O)(=O)c1ccc(NC(=O)c2nc(S(C)(=O)=O)ncc2Cl)cc1	VP16 counter 2.82µM, ELG1 repair inh inconclusive, RORgamma inh 6.31µM
COc1ccccc1CCNC(=O)C(=O)NCC1OCCN1S(=O)(=O)c1ccc(OC)c(OC)c1 (centres undefined)	ELG1 repair inh 21µM
Cc1nnc(N2C(=O)c3cccc4c([N+](=O)[O-])ccc(c34)C2=O)s1	VP16 counter 3.2µM, ELG1 repair inh inconclusive, RORgamma inh 4µM
CC1Cc2ccccc2N1C(=S)Nc1ccc(S(N)(=O)=O)cc1 (centres undefined)	none
NC(=S)Nc1cc(Cl)cc(Cl)c1	none
NC(=O)C1CCCN(S(=O)(=O)c2ccc(Br)cc2)C1 (centres undefined)	VP16 counter inconclusive (no result: p53 reactivator, ELG1 repair inh)
COc1ccc(/C=C/c2nc(N)nc(-c3ccccc3O)n2)cc1	none
CC(C)(C)OC(=O)NCCCC[C@H](NC(=O)c1nc[nH]c1C(=O)N[C@@H](CCCCNC(=O)OC(C)(C)C)C(=O)OC(C)(C)C)C(=O)OC(C)(C)C	ELG1 repair inh 9.2µM, RORgamma inh inconclusive
CCOC(=O)C(C(C)=O)c1c(Br)c(O)c(O)c2c(C(=O)c3ccc(C)cc3)coc12 (centres undefined)	p53 reactivator 25µM, VP16 counter 16µM, ELG1 repair inh 4.6µM, RORgamma inh 13µM
COc1ccc(CCNC(=O)CCc2nc3sc4c(c3c(=O)[nH]2)CCCC4)cc1	none
COc1ccc(CCNC(=O)C(=O)NCC2OCCN2S(=O)(=O)c2ccc3c(c2)OCCO3)cc1OC (centres undefined)	ELG1 repair inh 12µM
COc1cccc(NC(=O)c2ccc(S(=O)(=O)N3CCCC3)cc2)c1	none
C=C(C)CNC(=S)N/N=C(\C)c1ccc(Cl)s1	p53 reactivator inconclusive, VP16 counter 2.8µM, RORgamma inh 0.89µM
CCCCOc1ccc(CNC(=O)CN2CCSc3ccccc32)cc1	none (no result: p53 reactivator, VP16 counter, ELG1 repair inh, Giardia killer, RORgamma inh)
CCOc1ccc(NC(=O)C2CCCN(S(=O)(=O)c3ccc(-n4cnnn4)cc3)C2)cc1 (centres undefined)	none
CCC(C)NC(=S)Nc1ccc(F)cc1 (centres undefined)	VP16 counter inconclusive, ELG1 repair inh inconclusive, RORgamma inh 10µM
CCC(=O)Nc1cc(SCCO)cc([N+](=O)[O-])c1	RORgamma inh inconclusive
COc1ccc(CCNC(=O)c2c(C)nn(CC(C)C)c2Cl)cc1	none
C/C(CC(=O)NCc1ccco1)=N\NC(=O)COc1ccc(Cl)cc1Cl	RORgamma inh inconclusive
NS(=O)(=O)c1ccc(CCNC(=O)C(=O)NCC2OCCN2S(=O)(=O)c2ccc(Cl)cc2)cc1 (centres undefined)	VP16 counter 15.8µM, ELG1 repair inh inconclusive
O=C(Nc1cccc(C(F)(F)F)c1)c1ccc2nc(-c3ccco3)c(-c3ccco3)nc2c1	ELG1 repair inh 21µM, RORgamma inh inconclusive
C/C(=N/NC(=O)c1ccc(Cl)s1)c1cccnc1	VP16 counter inconclusive, RORgamma inh 13µM
CC(C)c1ccc(NC(=O)N2CCCC2C(=O)Nc2ccc(-n3cnnn3)cc2)cc1 (centres undefined)	BRCA1 expr act inconclusive
O=C(O)c1cc(N/N=C/c2c(O)ccc3ccccc23)ccc1Cl	p53 reactivator inconclusive, ELG1 repair inh inconclusive
Cc1ccc(C(=O)/C=C\C(=O)c2ccc(C)cc2)cc1	VP16 counter 10µM, ELG1 repair inh inconclusive
COc1ccc(CCN(Cc2cccs2)S(=O)(=O)c2ccc(-n3cnnn3)cc2)cc1OC	ELG1 repair inh 16µM
COc1ccc(/C=C2\NC(=O)C(C=NCc3ccccc3)=C2O)cc1	ELG1 repair inh inconclusive
CCCCSc1nsc(NC(C)=O)n1	p53 reactivator inconclusive, ELG1 repair inh inconclusive
CCOc1ccc(-n2ccnc2SCC(=O)N2CCCc3ccccc32)cc1	VP16 counter inconclusive, ELG1 repair inh inconclusive, RORgamma inh 7.1µM
CC(NC(=O)c1cc(COc2ccc3ncccc3c2)on1)c1ccc(F)cc1 (centres undefined)	VP16 counter 7.1µM, ELG1 repair inh inconclusive, RORgamma inh inconclusive
COc1cc(C2CC(c3cccs3)=NN2C(=O)CCl)ccc1OC(F)F (centres undefined)	VP16 counter 16µM, RORgamma inh inconclusive
O=C(N/N=C/C=C/c1ccccc1)c1cccc(Br)c1	VP16 counter 5.01µM, RORgamma inh 1µM
COc1ccccc1C(=O)Nc1ccc2c(c1)nc(CCNC(=O)c1ccccc1)n2C	ELG1 repair inh inconclusive
Cc1cc(C)cc(C(=O)NC(=S)Nc2ccc3c(c2)OCCO3)c1	p53 reactivator inconclusive, BRCA1 expr act inconclusive, VP16 counter 3.16µM, ELG1 repair inh inconclusive, RORgamma inh inconclusive
Cn1c(CNc2ccc(Cl)cc2)nc2ccccc21	p53 reactivator inconclusive, VP16 counter inconclusive, ELG1 repair inh inconclusive, RORgamma inh inconclusive
Cc1cccc2cc(C#N)c(N3CCC(O)CC3)nc12	none
COc1ccccc1-c1c(-c2ccc(O)cc2O)n[nH]c1C(F)(F)F	ELG1 repair inh 5.8µM, RORgamma inh inconclusive
Nc1c(-c2cccs2)cnc2c(-c3ccc(F)cc3)cnn12	p53 reactivator inconclusive, BRCA1 expr act inconclusive, ELG1 repair inh inconclusive, RORgamma inh inconclusive
NNc1nc2c(F)cccc2s1	p53 reactivator inconclusive, VP16 counter inconclusive, ELG1 repair inh inconclusive, RORgamma inh 16µM
O=C(COC(=O)CCN1C(=O)c2cccc([N+](=O)[O-])c2C1=O)NCc1ccccc1	none
Nc1ncnc2c1cnn2-c1ccccc1	p53 reactivator inconclusive, BRCA1 expr act inconclusive, ELG1 repair inh inconclusive

Screening results as filed in PubChem BioAssay.
